From PubChem BioAssay
The list is not random: actives were taken first. Their share in the collection is about 9%.
IMPase Li inh = qHTS Assay for Identifying the Cell-Membrane Permeable IMPase Inhibitors: Potentiation with Lithium | Potency, µM (top dose mostly 59.4 µM), for inactives: at the highest dose activity, negative = IMPase inhibition, actives largely listed as inhibitors | actives 0.35% (n = 210,000) | CHO-M1 cells, IP1 TR-FRET (IP-One), carbachol + lithium; active = well fitted curve in the direction sought with a large enough effect; inconclusive = small, poorly fitted or top-dose-only effect, or another doubt; inactive = no such curve, though single readings can be large; an effect the other way counts as inactive or inconclusive;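 note: IP1 builds up when IMPase is blocked and the TR-FRET signal falls; plate controls were basal vehicle for no effect and high inhibitor control for full effect; nearly all actives have a fitted effect of over 50% in size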
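Steps: plate 2000 CHO-M1 cells per well and culture 16–30 h; add compound and lithium; incubate 30 min, 37C; add d2-IP1 tracer and Eu cryptate anti-IP1 antibody in lysis buffer; read after 10 min at room temperature.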
Luc counter = Counterscreen for Luciferase (Kinase-Glo TM) Inhibition. Kinase-Glo luciferase, ATP luminescence, 8 min. Potency, µM (top dose mostly 38.3 µM), inactives show at the highest dose activity change, negative = inhibition, actives largely listed as inhibitors. actives 0.28% (n = 200,000); active = well fitted curve in the direction sought with a large enough effect; inconclusive = small, poorly fitted or top-dose-only effect, or another doubt; inactive = no such curve, though single readings can be large; an effect the other way counts as inactive or inconclusive; note: nearly all actives have a fitted effect of over 60% in size
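Inhibition of Kinase-Glo luciferase light generation was assessed at 10 uM ATP in pH 7.2 imidazole buffer, with luminescence measured after eight minutes at ambient temperature.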
Lamin A splicing = qHTS Assay for Modulators of Lamin A Splicing; HeLa LMNA splicing GFP/RFP minigene ratio, 48 h; Potency, µM (top dose mostly 46.1 µM), for the others: at the highest dose ratio change, negative = inhibition, usual class: inhibitors; actives 0.01% (n = 200,000); AID 1487, 2009; active = well fitted inhibition curve with a large enough effect in the signal ratio, with a control signal flat, not every such curve was filed as active; inconclusive = small, poorly fitted or top-dose-only effect, or effect the other way, or a change in a side signal; the % refers to the signal ratio
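S3 HeLa cells stably expressing lamin A-EGFP splicing minigene plus DsRed2, 600 cells/well, 48 h compound exposure at 37C. Laser-scanning cytometry; analysed as GFP (500-530 nm)/RFP (575-640 nm) total intensity ratio; 0.5% DMSO vehicle.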
HPGD inh = qHTS Assay for Inhibitors of HPGD (15-Hydroxyprostaglandin Dehydrogenase). 15-hydroxyprostaglandin dehydrogenase [NAD(+)] (Homo sapiens), P15428. purified HPGD, NADH fluorescence kinetic, PGE2 substrate. Potency, µM, inactives show at the top dose activity change, negative = inhibition, hits mostly inhibitors. actives 4.3% (n = 150,000)
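NADH formation kinetics: reaction with 30 uM PGE2 and 1 mM NAD+ (final), 20 nM enzyme, Tris-HCl pH 8 with Tween 20, after 15 min compound preincubation at room temperature. Fluorescence change, last versus first of five reads.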
ALDH1A1 block = qHTS Assay for Inhibitors of Aldehyde Dehydrogenase 1 (ALDH1A1); Aldehyde dehydrogenase 1A1 (Homo sapiens), P00352; Purified ALDH1A1, NADH fluorescence, propionaldehyde substrate; Potency, µM (top dose mostly 75.3 µM), without a hit: at the highest dose activity, negative = inhibition, hits mostly inhibitors; actives 7.3% (n = 220,000);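 note: plate controls were no enzyme wells and a reference inhibitor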
Target sequence (P00352 whole entry, looked up): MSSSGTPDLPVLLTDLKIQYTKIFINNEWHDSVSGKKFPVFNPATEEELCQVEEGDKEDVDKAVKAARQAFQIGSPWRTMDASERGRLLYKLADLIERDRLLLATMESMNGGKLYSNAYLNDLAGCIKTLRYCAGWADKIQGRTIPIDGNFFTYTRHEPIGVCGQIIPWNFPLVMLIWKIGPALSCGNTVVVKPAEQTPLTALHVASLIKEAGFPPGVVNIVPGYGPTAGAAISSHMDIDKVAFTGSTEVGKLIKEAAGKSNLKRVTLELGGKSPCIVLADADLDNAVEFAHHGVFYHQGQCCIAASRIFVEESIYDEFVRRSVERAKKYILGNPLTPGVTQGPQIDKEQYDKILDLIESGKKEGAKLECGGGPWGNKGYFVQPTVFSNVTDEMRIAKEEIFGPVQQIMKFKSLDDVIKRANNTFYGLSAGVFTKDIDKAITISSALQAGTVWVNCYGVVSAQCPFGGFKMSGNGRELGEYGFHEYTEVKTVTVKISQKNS
* marks the source's active call; other numbers are inactive results; ? = inconclusive; nt = no result given; [ ] = dose if it differs, or a comment. Unless noted, calls come from the whole dose curve; as a rule, active = well fitted inhibition curve with a large enough effect (not every such curve was filed as active); inconclusive = small, poorly fitted or top-dose-only effect, or another doubt; inactive = no such curve, though single readings can be large or run the other way. Unless noted, % is set by controls: 0 for no effect and ±100 for the full control effect; potency is the fitted concentration of half-maximal effect.

SMILES	IMPase Li inh	Luc counter	Lamin A splicing	HPGD inh	ALDH1A1 block
O=C(N/N=C/c1ccc2c(c1)OCO2)c1cccs1	-4%	13µM*	8%	-11%	2%
CC(C)CCOc1cccc(OCC(=O)O)c1	1%	1%	nt	nt	7%
Cc1ccc(C(=O)CNc2ccc(Cl)cc2)cc1	-4%	0%	nt	nt	10µM*
CCc1ccc(NC(=O)c2c(C(=O)Nc3ccccc3)sc3nc(C)cc(=O)n23)cc1	-13%	0%	?	nt	0.89µM*
NC(=O)COC(=O)CNC(=O)c1ccc(Cl)cc1	-36%[38.3 µM]	0%	11%	0%	2µM*
O=C1CC(Sc2nnnn2-c2ccccc2)C(=O)N1c1cccc(Cl)c1 (stereo not given)	10%[38.3 µM]	3%	-6%	32µM*	0.79µM*
Cc1ccc(C(=O)NC(C)c2ccccc2)o1 (stereo not given)	4%	0%	-1%	22µM*	?
CN(C)C=NC(=O)/C(C#N)=C/c1ccccc1	6%	0%	-11%[9.22 µM]	nt	-17%
O=C(COC(=O)C1CC(=O)N(Cc2ccco2)C1)c1ccc(OC(=O)c2ccccc2)cc1 (stereo not given)	3%	-1%	-4%	28µM*	14µM*
Nn1c(SCC(=O)N2CCOCC2)nnc1-c1ccccc1Cl	-2%[38.3 µM]	-8%	-6%	-14%	2%
CNc1nc(OC)nc(N(C#N)CN2C(=O)c3ccccc3S2(=O)=O)n1	14%	-3%	nt	nt	?
O=C(Nc1nc2ccccc2[nH]1)c1ccccc1F	-6%[38.3 µM]	2µM*	?	-2%	2%
CCCC(=O)Nc1nc(-c2ccc3c(c2)CCN3S(C)(=O)=O)cs1	7%[38.3 µM]	-4%	12%	-19%	?
O=C(CSCC(=O)N1CCN(c2ccccc2)CC1)Nc1nc(-c2ccc(Cl)s2)cs1	35%[38.3 µM]	3%	?	-18%	?
CCc1cccc2c(C(=O)COC(=O)c3ccc([N+](=O)[O-])s3)c[nH]c12	5%	1%	-6%	-12%	13µM*
CCOc1cccc(-c2nnc(SCC(=O)Nc3cc(OC)cc(OC)c3)n2N)c1	25µM*	-3%	7%	17%	-10%
O=C(CCN1CCOCC1)c1ccc(Br)cc1	6%	-1%	?	nt	0.1µM*
COc1ccc(C2C(C(C)=O)=C(O)C(=O)N2c2cccnc2)c(OC)c1 (stereo not given)	?	0%	-10%	?	32µM*
Cc1cc(OC(=O)c2ccco2)c2c(C)cc(=O)oc2c1	-8%[38.3 µM]	-2%	7%	-12%	?
O=C(O)CNS(=O)(=O)c1cc(Cl)c(Cl)cc1Cl	17%[38.3 µM]	4%	-1%	-13%	15%
CC1CCCN(C(=O)CSc2nnc(-c3cccnc3)n2C2CCCCC2)C1 (stereo not given)	4%[38.3 µM]	10%	-10%	?	-10%
COc1ccc(CCN(C)CC(O)c2ccccc2)cc1OC (stereo not given)	2%	-11%	6%[46 µM]	nt	18µM*
CC(=C\C(=O)O)/C(=C/c1ccc(C)o1)C(=O)O	-5%	8%	-3%	-19%	22µM*
Cc1ccc(OCC(=O)NC(=S)Nc2ccc3c4c(cccc24)CC3)cc1	11µM*	0%	-7%	-12%	10µM*
CC(Oc1ccc(F)cc1)C(=O)/C=C\N(C)C (stereo not given)	-8%	2%	-10%	-26%	8%
COc1cccc(C(c2sc3nc(-c4ccco4)nn3c2O)N2CCN(c3ccccc3F)CC2)c1 (stereo not given)	nt	nt	-16%[46 µM]	nt	nt
Cn1c(=O)c2[nH]c([C@@H]3CC(=O)C[C@H](c4nc5c([nH]4)c(=O)n(C)c(=O)n5C)N3)nc2n(C)c1=O	3%	0%[7.66 µM]	nt	-12%	3%[13.5 µM]
O=C(NCc1cccnc1)c1ccc(-c2cc(Cl)ccc2Cl)o1	9%	5%	nt	nt	7.1µM*
